In the library only some 2.7% were active in any assay of this set; here they are far more common.
FID counter – fluorescent intercalator displacement, NS3 helicase counter-screen | DNA fluorescent intercalator displacement, fluorescence | inhibition, % at 7.9 µM | 290,000 tested, 0.17% active | AID 1845; in the data active = inhibition above about 37%;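 also: 0% = vehicle and 100% = reference compound; higher means more ethidium bromide displaced from hairpin DNA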
PP1 counter – PP1-alpha (human) inhibition in PP5 counter-screen | P62136 | purified PP1alpha, OMFP fluorescence | inhibition, % at 6.7 µM | 320,000 tested, 0.9% active | AID 2235;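 active = inhibition above the mean inhibition of all tested compounds plus 3 SD, computed separately for each screening campaign, cut at about 15% in these data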
TMEM16A inh – blocks the mouse calcium-activated chloride channel TMEM16A; Q8BHY3; HEK293 TMEM16A/YFP iodide influx fluorescence, ionomycin; normalized B-score (activity score, 25-100; higher = stronger inhibition) at 10 µM; 310,000 tested, 1.2% active;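 active = ratio plate-corrected score three or more library SD toward inhibition, starting fluorescence score within five deviations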;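 also: score derived from kinetic fluorescence span divided by baseline fluorescence per well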
PP5 inh – inhibitors of human protein phosphatase 5 (PP5); inhibition, % at 6.7 µM; purified PP5c, OMFP substrate fluorescence; P53041; 320,000 tested, 0.18% active;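 active = inhibition above the campaign's mean inhibition across all tested compounds plus 3 SD, cut at about 9.5% in these data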;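 also: 0% = DMSO only and 100% = 100 µM cantharidin control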
Target sequence (P53041 whole entry, looked up): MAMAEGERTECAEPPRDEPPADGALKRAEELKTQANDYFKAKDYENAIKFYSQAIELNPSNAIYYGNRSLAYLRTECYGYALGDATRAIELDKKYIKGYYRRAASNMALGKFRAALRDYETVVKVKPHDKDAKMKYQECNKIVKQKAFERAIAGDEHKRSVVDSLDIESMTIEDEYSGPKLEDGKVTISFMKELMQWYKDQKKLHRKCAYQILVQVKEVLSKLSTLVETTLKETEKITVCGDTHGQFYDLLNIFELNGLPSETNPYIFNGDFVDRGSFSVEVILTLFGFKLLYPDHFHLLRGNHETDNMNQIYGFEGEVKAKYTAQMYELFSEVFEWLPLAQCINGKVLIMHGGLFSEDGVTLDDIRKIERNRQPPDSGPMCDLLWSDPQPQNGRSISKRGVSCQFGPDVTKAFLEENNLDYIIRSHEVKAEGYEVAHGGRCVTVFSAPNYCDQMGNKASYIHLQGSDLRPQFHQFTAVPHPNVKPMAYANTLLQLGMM
PREPL inhibitor – inhibitors of human prolyl oligopeptidase-like enzyme PREPL. Q4J6C6. recombinant PREPL, fluorescence polarization activity-based probe. inhibition, % at 5.96 µM. 320,000 tested, 0.68% active; in the data active = inhibition above about 43%;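 also: 0% = enzyme with DMSO and 100% = wells lacking enzyme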
TMEM16A act – activates or potentiates the mouse TMEM16A chloride channel; Q8BHY3; HEK293 TMEM16A/YFP-H148Q/I152L, iodide quench fluorescence; hits give low values; B-score at 10 µM; 340,000 tested, 0.3% active; AID 623877;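 active = fluorescence-ratio B-score plate-corrected deviation score at least 3 library SD below zero, with starting fluorescence score within 5 deviations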;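 also: channel opened by trigger with iodide after compound preincubation; score built on the fluorescence ratio of max minus min over baseline; more negative score means more quench and so TMEM16A activation or potentiation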
* hit, by the source's call; i = inactive; nt = not tested or not shown; ! = not active in a repeat.

SMILES	FID counter	PP1 counter	TMEM16A inh	PP5 inh	PREPL inhibitor	TMEM16A act
CCN(CC)CCC(=O)Nc1cccc2c1C(=O)c1ccccc1C2=O	69*	-1	i	0	23	i
O=C(O)/C=C/c1cn(-c2ccccc2)nc1-c1cc2ccccc2oc1=O	-24	1	i	-2	11	i
CCOC(=O)N1CCN(C(=O)CN(c2cccc(C)c2)S(=O)(=O)c2ccc(C)cc2)CC1	-35	-3	i	1	14	i
CC(=O)OCC1(C)CN(c2ccccc2)N(C(=O)c2ccc(F)cc2)C1=O (stereo unspecified)	-8	-2	i	0	-12	i
CCc1cccc(NC(=S)N2CCC(c3ccccc3)C2)c1 (stereo unspecified)	-19	4	i	2	-6	-5.7*
CSC1=NSC2=NC(=O)/C(=C\c3cccs3)C(=N)N12	-2	-1	100*	-1	7	i
C=CCSc1nsc(NC(=O)Nc2ccc(F)cc2)n1	2	8	100*	4	12	i
O=C(CSc1ccc(Cl)cc1)N1CCC(c2nc3ccccc3s2)CC1	-22	4	100*	2	-22	i
CN1CCN(CCCNC(=O)CN2C(=O)COc3ccccc32)CC1	-2	-2	i	2	-6	i
O=c1c(/C=N\NS(=O)(=O)c2ccccc2)coc2ccc(Cl)cc12	-13	-1	100*	0	-12	i
O=c1c(Cl)c(Cl)cnn1Cc1nnc(-c2ccccc2Br)o1	-13	nt	nt	nt	nt	-13*
Cc1cc(-c2nnc(SCC(=O)Nc3ccccc3C)n2N)n[nH]1	-7	0	i	2	8	i
O=C(NCc1ccccn1)c1coc(=O)c(Br)c1	1	-1	100*	0	-9	i
CSc1ncccc1C(=O)OCC(=O)c1ccccc1Br	-5	-3	i	0	7	-23*
CCCNc1ncc2c(=O)[nH][nH]c(=O)c2n1	nt	nt	nt	nt	nt	i
Clc1ccc(C(c2ccccc2)N2CCNCC2)cc1 (stereo unspecified)	9	-3	i	0	8	i
CCOc1ccccc1NC(=S)NCCc1ccccc1	-9	-2	i	3	-7	-5.2*
COc1ccc(/C=N/NC(=O)c2ccc(Cl)cc2)cc1Cn1cc(Cl)cn1	-7	0	i	3	-23	i
COc1ccc(CC(=O)N2CCN(S(=O)(=O)c3ccc(Cl)s3)CC2)cc1	nt	0	nt	0	10	i
COc1ccc(-c2sc3ccccc3c2/C=C/c2ccncc2)cc1	nt	nt	nt	nt	-39	i
CCOC(=O)C1=C(C)NC(=O)NC1c1ccc(OC(=O)c2ccco2)c(OC)c1 (stereo unspecified)	-24	0	i	-1	67*	i
O=C(Nc1ncc([N+](=O)[O-])s1)c1ccccc1Br	4	1	100*	0	2	i
N=C1C(c2nc(-c3ccc(Cl)cc3)cs2)=C(O)CN1CCCN1CCOCC1	30	0	i	2	57*	i
CN1CCN(c2ccc(NC(=O)c3ccc(-c4ccc(Cl)cc4)o3)cc2)CC1	38*	1	i	3	29	i
CCCCC(=O)Nc1cccc(C(=O)N/N=C/c2ccc(OC)cc2OC)c1	-30	-1	i	-1	6	i
O=C(COC(=O)c1ccc(O)cc1)Nc1cccc(S(=O)(=O)NC2=NCCC2)c1	nt	-4	nt	1	8	-31*
O=C(O)C1C2C=CC(C2)C1C(=O)Nc1cccc(F)c1 (stereo unspecified)	3	-5	i	1	-2	i
COc1ccc(N2CC(C(=O)NCCC3=CCCCC3)CC2=O)c(OC)c1 (stereo unspecified)	nt	-4	i	0	3	i
O=C(NCc1ccco1)/C(=C\c1ccc(F)cc1)NC(=O)c1ccco1	-13	2	i	-5	13	i
